M1 antagonist = blocks the rat M1 muscarinic receptor response to acetylcholine; P08482; CHO-M1 cells, Fluo-4 calcium, ACh EC80 antagonist mode; hits give low values; 64,000 tested, 3.4% active; B-score at 10 µM; AID 628;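 active = calcium fluorescence response, raw or row-and-column corrected B-score, differing from the plate sample mean either way at a set confidence level, mostly lower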
Target sequence (P08482 whole entry, looked up): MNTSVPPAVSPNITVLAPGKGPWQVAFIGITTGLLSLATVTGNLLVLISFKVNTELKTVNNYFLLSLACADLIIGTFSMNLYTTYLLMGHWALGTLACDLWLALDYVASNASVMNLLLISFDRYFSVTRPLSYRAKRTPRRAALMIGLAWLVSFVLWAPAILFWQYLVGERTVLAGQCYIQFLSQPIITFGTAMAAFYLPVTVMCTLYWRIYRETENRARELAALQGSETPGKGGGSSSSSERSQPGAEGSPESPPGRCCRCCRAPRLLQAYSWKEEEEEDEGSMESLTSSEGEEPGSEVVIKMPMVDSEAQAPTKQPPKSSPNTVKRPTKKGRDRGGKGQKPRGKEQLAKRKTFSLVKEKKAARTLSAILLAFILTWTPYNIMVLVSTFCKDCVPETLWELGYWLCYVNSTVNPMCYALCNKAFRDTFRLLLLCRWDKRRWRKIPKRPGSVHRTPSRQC
M1 ag = agonists of M1 muscarinic receptor; 64,000 tested, 3% active; CHO-M1 cells, Fluo-4 calcium fluorescence, agonist mode; hits give high values; B-score at 10 µM; AID 626;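 active = fluorescence rise, raw or as B-score row- and column-corrected plate score, outside the 99.7% band of its plate's samples, either direction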
PLAP act = activates human placental alkaline phosphatase. P05187. purified PLAP enzyme, luminescent substrate read-out; hits give high values. activation fold at 20 µM. AID 696. 96,000 tested, 1.2% active; in the data active = activation fold above about 2
Cav3 T inh = inhibitors of human Cav3.2 T-type calcium channel | B-score at 10 µM | Cav3.2-expressing cells, Fluo-4 calcium fluorescence FDSS; hits give low values | O95180 | 100,000 tested, 4% active;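 active = single-dose well whose peak fluorescence ratio is a statistical outlier from its plate by either plate-standardised score or position-corrected B-score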
An asterisk follows results filed as active; nt = no result given. Shown are actives, neighbours in structure and some others; about 7.6% of the full set was active somewhere.

SMILES	M1 antagonist	M1 ag	PLAP act	Cav3 T inh
C/C(=N\NC(=O)C1CCCN(S(=O)(=O)c2ccccc2)C1)c1ccncc1 (centres undefined)	nt	nt	1.1	4.1*
Cc1nc2c(C(=O)NCCC(C)C)c[nH]n2c(=O)c1Cc1ccccc1F	nt	nt	1.6	-5.2*
Cc1[nH]nc(-c2ccc(O)cc2O)c1-c1ccc(Cl)cc1	1.3	-0.65	1.6	-4.8*
CCOc1cc(C(=O)NCCOC)ccc1OC	-0.15	0.05	0.8	0.75
Cc1ccc(CSCCNC(=O)c2ccc(N(C)S(=O)(=O)c3ccccc3)cc2)cc1	nt	nt	1.4	-5.6*
Cc1ccc(S(=O)(=O)N(CC(=O)N2CCN(c3ccc(F)cc3)CC2)C2CCCCC2)cc1	nt	nt	1.3	-5.8*
CCn1c(O)c(C=Nc2ccccc2)n(-c2ccccc2)c1=S	nt	nt	1.1	-0.065
COC(=O)c1ccccc1NC(=O)Cn1cc(Br)cn1	1.2	0.013	0.8	0.61
COc1cccc(C(=O)Nc2cc(C(F)(F)F)ccc2Cl)c1	nt	nt	0.9	-1.5
COc1ccccc1NC(=O)CN1CCC(n2nnc3cc(F)ccc32)CC1	0.0082	-0.95	1.5	-0.27
O=C(c1cccc(S(=O)(=O)N2CCCCC2)c1)N1CCN(S(=O)(=O)c2ccc(F)cc2)CC1	nt	nt	1.2	nt
COc1ccc(Cl)cc1NC(=O)CC(C)c1ccccc1 (centres undefined)	nt	nt	0.7	-7.6*
Cc1ccc(C(=O)Nc2ccccc2Oc2ccccc2)cc1[N+](=O)[O-]	nt	nt	0.6	-4.1*
COc1cccc(NC(=O)N2CCN(c3cccc(C)c3)C(C)C2)c1 (centres undefined)	-0.5	-1.3	1.2	-4.9*
CC1(C)CN2C(=S)N(c3ccccc3)C(c3ccccc3)N2C1 (centres undefined)	nt	nt	1.1	-4.4
Cc1cc(C(=O)NNC(=S)NC(C)c2ccccc2)c2ccccc2n1 (centres undefined)	nt	nt	1.1	0.27
CS(=O)(=O)N(CC(=O)NCc1ccco1)c1ccc(Cl)c(C(F)(F)F)c1	0.019	-0.41	1	-2
Cn1c(=O)c2c(nc(NCc3ccc4c(c3)OCO4)n2Cc2ccccc2)n(C)c1=O	0.85	-1.5	1.5	-6*
CCOC(=O)c1cnn(-c2ccc(Cl)cc2)c1C1CCN(C(=O)OC(C)(C)C)CC1	nt	nt	2.3*	nt
Cc1cc(C)nc(Nc2n[nH]c(-c3ccc(N)cc3)n2)n1	nt	nt	2.4*	0.39
Cc1ccc(-n2nc(-c3cccs3)cc2C(=O)NCC2CCCO2)c(C)c1 (centres undefined)	-0.84	0.75	1.4	-4.4*
C#CCOCCOCCOCCNc1nc(N2CCN(C(=O)[C@H](CCC(=O)O)n3cc(C(N)CC(C)C)nn3)CC2)nc(N2CCN(C(=O)[C@H](CCC(=O)O)n3cc(C(N)[C@H](C)CC)nn3)CC2)n1 (some centres undefined)	nt	nt	nt	-0.14
Cc1cc(C(C)(C)C)oc1C(=O)N(CC(=O)NC1CCCC1)Cc1ccc(F)cc1	nt	nt	0.9	-1.3
O=C(Nc1ccccc1)c1ccc(Br)o1	nt	nt	nt	0.17
COC(=O)C1=C(N)Oc2cc(C)[nH]c(=O)c2C1c1cccnc1 (centres undefined)	nt	nt	1.1	0.19
SMILES	M1 antagonist	M1 ag	PLAP act	Cav3 T inh
N#Cc1c(NC(=O)c2ccc(Br)o2)n(-c2ccccc2)c2nc3ccccc3nc12	-0.75	42*	nt	nt
Cc1cc(C)cc(NC(=O)c2ccc(CSc3nnc(C)s3)cc2)c1	nt	nt	0.7	-11*
COC(=O)c1ccc(CSc2nc3ccc(C)cc3[nH]2)o1	nt	nt	2.2*	-0.31
CC(C)(Oc1ccc(Cl)cc1)C(=O)N/N=C/c1cn[nH]c1-c1ccccc1	nt	nt	2.8*	-2.7
Cc1ccc(S(=O)(=O)NCc2ccc(C(=O)N3CCN(c4ccccn4)CC3)cc2)cc1	2.4*	4	1.4	0.036
CC(C)c1ccc(CN(C(=O)C2COc3ccccc3O2)C2CCS(=O)(=O)C2)cc1 (centres undefined)	nt	nt	1.3	-4.4*
CCOC(=O)CN1C(=O)C(Sc2n[nH]c(-c3ccccc3)n2)CCc2ccccc21 (centres undefined)	nt	nt	2*	-2.3
CCC(=O)c1cc(-c2nc3ccccc3n2C)n(C)c1	-1.6	0.66	0.9	0.66
COc1cccc(OCCCN2CCCCC2)c1	-0.52	-0.53	1.1	0.59
Cc1ccc(NC(=O)c2cc(S(=O)(=O)c3ccccc3)ccc2Cl)cc1	nt	nt	0.8	-5.4*
COc1ccc2cc3cc(C(=O)NCCCN4CCOCC4)oc3nc2c1	-0.86	0.00034	1.2	-0.19
CCOc1ccc(OCC)c(-c2c(=O)n(OCc3ccccc3Br)c3ccccc3[n+]2[O-])c1	nt	nt	1	-3.5
COc1cc(CCC(=O)OCn2nnc3ccccc3c2=O)cc(OC)c1OC	2.7*	-0.014	1.1	0.46
COc1ccc(N(CC(=O)N2CCc3ccccc3C2)S(C)(=O)=O)cc1OC	nt	nt	1	1.2
CC1Cc2ccccc2N1C(=O)CN1CCC(n2nnc3cc(C(F)(F)F)ccc32)CC1 (centres undefined)	nt	nt	1.7	-9.5*
Cc1cc2c(=O)n(CC(=O)NCC(=O)N3CCN(Cc4ccccc4)CC3)cnc2s1	0.13	0.018	1.5	nt
COc1ccccc1NC(=O)CN(Cc1ccco1)C(=O)c1cccs1	0.015	-0.4	0.9	-0.5
Cc1ccc(S(=O)(=O)NCCCCCC(=O)N(C)C)cc1	-0.82	-0.22	1.1	0.056
O=C(NCc1ccccc1)c1n[nH]nc1-c1ccccc1O	0.79	-0.28	2.9*	-0.57
CC1CCc2cc(F)ccc2N1C(=O)c1ccc2c(c1)OCO2 (centres undefined)	-0.45	0.75	1	-3.1
Cn1c(/N=C/c2cc(Cl)ccc2O)nc2ccccc21	0.32	2.5*	0.9	-4.8*
CCOC(=O)c1oc2cc(O)cc(C)c2c(=O)c1-c1cscn1	0.39	3.7	1.2	0.74
C=CCc1c(C)nc(SCC(N)=O)[nH]c1=O	nt	nt	1	-0.082
Fc1ccc(CSc2nc3ccccc3[nH]2)cc1	nt	nt	0.7	nt
O=C(COc1ncnc2c(Cl)cc(Cl)cc12)NCCC1=CCCCC1	nt	nt	0.9	-0.13
SMILES	M1 antagonist	M1 ag	PLAP act	Cav3 T inh
COc1cnc(SCC(=O)O)[nH]c1=O	nt	nt	0.9	0.54
O=c1[nH]c(CSc2nnc(COc3ccccc3)n2-c2ccccc2)nc2ccccc12	0.062	0.51	1.6	-3.9*
COC(=O)C1=CN(CCCN2CCCC2=O)C=C(C(=O)OC)C1c1ccccc1C(F)(F)F	-0.52	-0.011	2.1*	0.8
Cc1ccc(N(C)C(=O)N2CCN(S(=O)(=O)c3c(C)cc(C)cc3C)CC2)cc1	nt	nt	1.6	-6*
CCN(CC)c1ccc2cc(S(=O)(=O)c3ccc(Cl)cc3)c(=O)oc2c1	nt	nt	nt	-4.1*
Cc1onc(-c2c(F)cccc2Cl)c1C(=O)Nc1nc2ccccc2[nH]1	nt	nt	2*	-0.35
Cc1cccc(NC(=O)C2(c3ccccc3)CC2(Cl)Cl)c1 (centres undefined)	nt	nt	1	-8*
Cc1ccc(C(=O)N(c2ccccc2)C2CC(C)N(C(=O)c3ccco3)c3ccccc32)cc1 (centres undefined)	nt	nt	1.7	-5.6*
CCCCC(=O)Nc1cccc(-c2nnc(-c3ccccc3)o2)c1	-1.1	2.7*	1.1	-0.8
CC1CCCC(C)N1CCNC(=O)C1CCN(S(=O)(=O)N2CCCCC2)CC1 (centres undefined)	-1.3	-0.57	1.6	-1.8
CCCNC(=S)Nc1ccc2nc(-c3ccccn3)c(-c3ccccn3)nc2c1	nt	nt	1.3	nt
Cc1nc(-c2ccccc2)sc1-c1nc(-c2cccnc2)ncc1S(=O)(=O)c1ccccc1	nt	nt	1.2	-5*
O=C(CSc1nnc(CNc2ccc(F)cc2)o1)N1c2ccccc2Sc2ccccc21	nt	nt	1.3	-5.5*

Screening data: PubChem BioAssay, several laboratories
